This is an account of results in PubChem BioAssay AID504850 (National Center for Advancing Translational Sciences (NCATS), 2011).

Several values for one entry are separate records, joined by “and”; a condition that tells them apart may be missing. Equal entries are not always repeated. About 1,200 (52%) of roughly 2,300 compounds were called active. About 34% were inconclusive and are not listed. The set was probably picked from earlier hits. The list shows a part of the results. A number with no mark means an inactive call. The call rests on the fitted dose curve; in most records, active means well fitted inhibition curve with a large enough effect; inconclusive means small, poorly fitted or top-dose-only effect, or effect the other way; inactive means no such curve, though single readings can be large or run the other way.
On the % scale 0 is the no-effect control and ±100 the full control effect; potency means the concentration at half of the fitted maximal effect.

This assay is described as follows: Confirmation screen for delayed death inhibitors of the malarial parasite plastid, 48 hour incubation. Further: nearly all actives have a fitted effect of over 65% in size. The settings on record: P. falciparum-infected erythrocytes, luciferase growth; series mostly up to 28.7 µM; activity change, negative = inhibition: at the top concentration. The text has this:
The goal of this screen is to discover new antimalarial compounds that act by inhibiting the development of the apicoplast in the malarial parasite Plasmodium falciparum. The biochemical processes that make this organelle essential for erythrocytic stage parasites are not well understood. However, antibiotics, such as azithromycin and tetracycline, which target the apicoplast translational machinery, have a potent antimalarial effect. […] We have developed a cell-based assay that measures parasite growth based on the expression of an integrated copy of a firefly luciferase reporter. To detect small molecules that cause this "delayed death phenotype, erythrocytes infected with the luciferase-expressing parasites were incubated with compounds for either one or two generations, corresponding to 48 and 96 hours, respectively. Compounds that inhibit parasite growth in the second generation, but not the first, should be enriched in antimalarials that target the apicoplast. Growth inhibition is detected by a decrease in luciferase activity. MLPCN Grant: R21 NS059500 Assay Provider: David Fidock and Eric Ekland, Columbia University Keywords: NIH Roadmap, MLPCN, MLI, MLSMR, qHTS, NCGC, qHTS, malaria, luciferase, viability
Four microliters of culture medium (RPMI 1640 with 0.5% w/v Albumax (GIBCO), 24 mM sodium bicarbonate and 10 ug/mL gentamycin) were dispensed by a Multi-drop Combi into white solid 1536-well plates (Grenier) and 23 nL compound was added by a pin tool. Four microliters of infected erythrocytes (2% hematocrit, 0.1% parasitemia final concentration) in culture medium were dispensed and the plates incubated for 48 hours at 37 C in 5% CO2. Two microliters of luciferase detection reagent was added and luminescence was detected by a ViewLux (PerkinElmer) reader.
As for `CN(C)c1ccc(C(=O)N/N=C/C23CC[C@@H](O)CC2(O)CC[C@@H]2[C@@H]3CCC3(C)C(C4=CC(=O)OC4)CCC23O)cc1` (some centres not stated), the Potency is 12.6 µM (active).

With `Cn1c(=O)oc2cc(NC(=O)CCl)ccc21`, the Potency was 0.794 µM (active). As for `C[C@H]1C[C@@H](C)C(=O)[C@@H]([C@H](O)CC2CC(=O)NC(=O)C2)C1`, the Potency was 0.0794 µM (active). In the case of `C=C1C(=O)O[C@H]2C[C@@H](C)[C@@H]3C=CC(=O)[C@@]3(C)C[C@H]12`, the Potency was 2 µM (active). For `CCOC(=O)COc1ccc2c(c1)c(C(C)=O)c(C)n2Cc1ccccc1`, the “activity change, negative = inhibition” value is -25.7%. The same measure, in the same setting: with `Cc1ccc(N2C(=O)NC(=O)/C(=C\C=C\c3ccco3)C2=O)cc1` the figure was -20.3%. As for `Cn1cc([N+](=O)[O-])c(C(=O)Nc2ccc3c(C(F)(F)F)cc(=O)oc3c2)n1`, the “activity change, negative = inhibition” value was 15.8%. On to `O=C(CCl)Nc1nccs1`, for which the Potency is 5.01 µM (active). Regarding `COc1ccc(Cn2c(N)c(C(=O)NCc3ccco3)c3nc4ccccc4nc32)cc1`, the Potency is 3.98 µM (active).

On to `C[n+]1c2cc(N)ccc2cc2ccc(N)cc21`, for which the Potency was 1 µM (active). Consider `CC[C@H]1CN2CCc3cc(OC)c(OC)cc3[C@H]2C[C@@H]1C[C@@H]1NCCc2cc(OC)c(OC)cc21`, for which the Potency is 0.562 µM (active). Regarding `C[C@@H]1C[C@@H]2O[C@H]2/C=C\C=C\C(=O)Cc2c(Cl)c(O)cc(O)c2C(=O)O1`, the Potency was 7.08 µM (active).

As to `COC(=O)C1=C(c2ccccc2OCc2ccccc2)C[C@@H]2CC[C@H]1N2C(=O)NCCOc1ccc(OC)cc1`, the Potency was 12.6 µM (active). As to `CCCCCCn1c(=O)c(C(=O)Nc2ncccc2O)c(O)c2ccccc21`, the “activity change, negative = inhibition” value is -9.27%.

Turning to `COc1cc(C(=O)N/N=C/C23CC[C@@H](O)CC2(O)CC[C@@H]2[C@@H]3CCC3(C)C(C4=CC(=O)OC4)CCC23O)ccc1O` (some centres not stated), the “activity change, negative = inhibition” value is -13.3%. `C[C@@H]1C[C@@H]([C@H](O)CC2CC(=O)NC(=O)C2)C(=O)[C@@H](C)C1`: the Potency is 0.891 µM (active). In the case of `Clc1ccccc1CN1CCNCC1`, the “activity change, negative = inhibition” value was -9.24%. `C[C@@H]1CC[C@H]2[C@@H](C)C(=O)O[C@@H]3O[C@@]4(C)CC[C@@H]1[C@]32OO4`: the Potency was 0.0794 µM (active). On the same count and under the same terms, the figure for `C=C1C(O)[C@@H]2O[C@]3(CC[C@H](/C=C/C(C)[C@@H]4CC(C)=CC5(O[C@H](C[C@@](C)(O)C(=O)O)CCC5O)O4)O3)CC[C@H]2O[C@@H]1C(O)CC(C)[C@H]1OC2(CCCCO2)CCC1C` (some centres not stated) is 0.0891 µM (active). Consider `Cc1ccc(C(C)C)c(OCC(=O)N2CCN(Cc3nc4cc([N+](=O)[O-])ccc4n3C)CC2)c1`, for which the “activity change, negative = inhibition” value was -9.32%. Take `C=C[C@H]1CN2CC[C@H]1C[C@@H]2[C@@H](O)c1ccnc2ccccc12`: the Potency is 0.251 µM (active). `O=C(NC1CC2CCCC(C1)N2)c1ccccc1` (configuration not stated): the Potency was 10 µM (active). `CN1CCc2cc3c(c4c2C1Cc1ccccc1-4)OCO3` (configuration not stated): the Potency was 0.562 µM (active). With `Cn1c(O)c(C=NC2C(=O)C3(C)CCC2C3(C)C)c(=O)n(C)c1=O` (configuration not stated), the “activity change, negative = inhibition” value is -0.717%. For `COc1ccc(C(=O)N/N=C/C23CC[C@@H](O)CC2(O)CC[C@@H]2[C@@H]3CCC3(C)C(C4=CC(=O)OC4)CCC23O)cc1` (some centres not stated), the “activity change, negative = inhibition” value was -16%. As to `CCN(CC)Cc1cc(Nc2ccnc3cc(Cl)ccc23)ccc1O`, the Potency is 79.4 nM (active) and 22.4 nM (active). Still for that read-out and setting: the figure for `CC[C@H]1CN2CCc3cc(OC)c(OC)cc3[C@@H]2C[C@@H]1C[C@H]1NCCc2cc(OC)c(OC)cc21` is 0.316 µM (active); for `CN1C2CCC1/C(=C/c1ccccn1)C(=O)/C2=C\c1ccccn1` it is 0.251 µM (active). Still for that read-out and setting: with `O=C1/C(=C/c2ccccc2)C[C@@]2(O)[C@H]3Cc4ccc(O)c5c4[C@@]2(CCN3CC2CC2)C1O5` (some centres not stated) the figure was 5.01 µM (active); with `CCn1c(=O)oc2cc(NC(=O)CCl)ccc21`, 2.24 µM (active). Regarding `C[n+]1c(-c2ccccc2)cc(-c2ccc(Cl)cc2)cc1-c1ccccc1`, the Potency was 2 µM (active). The same measure, in the same setting: with `CC[C@H]1CN2CCc3cc(OC)c(OC)cc3C2C[C@@H]1C[C@H]1NCCc2cc(OC)c(OC)cc21` (some centres not stated) the figure was 0.0501 µM (active). Turning to `Cc1cc2ccccn2c1C(C[N+](=O)[O-])c1c(F)cccc1Cl` (configuration not stated), the Potency was 12.6 µM (active). Same read-out and setting: the figure for `O=C(/C=C/c1cccs1)c1cc(Cl)ccc1OC(=O)N1CCOCC1` is 14.1 µM (active); for `C[C@@H]1CC[C@H]2[C@@H](C)C(=O)O[C@@H]3OC4(C)CC[C@@H]1C32OO4` (some centres not stated) it is 0.0447 µM (active); for `C=C1C(=O)O[C@@H]2C[C@@H](C)[C@@H]3C=CC(=O)[C@@]3(C)[C@@H](O)[C@H]12` it is 1.58 µM (active). Consider `CC(C)c1ccc(N2C(=O)NC(=O)/C(=C\C=C\c3ccco3)C2=O)cc1`, for which the “activity change, negative = inhibition” value was -10.9%. Same read-out and setting: with `CCN1CCN(Cc2nc3ccc([N+](=O)[O-])cc3c(=O)n2-c2ccccc2F)CC1` the figure was 6.69%; with `O=[N+]([O-])c1ccc(NC2CCCC2)c2ccncc12`, -2.56%.

With `C=CCn1c(O)c(N=Nc2c(C)n(C)n(-c3ccccc3)c2=O)c(=O)[nH]c1=S`, the Potency is 11.2 µM (active). On to `C[C@]12CCC3C(CCC4=CC(O)CC[C@@]43/C=N/O)C1(O)CCC2C1=CC(=O)OC1` (some centres not stated), for which the “activity change, negative = inhibition” value is -24%. Same read-out and setting: the figure for `CCCCN=C[C@]12CCC(O)CC1(O)CCC1[C@@H]2CC[C@]2(C)[C@H](C3C=CC(=O)O3)CCC12O` (some centres not stated) is -20.3%. For the compound `CN1C[C@H](C(=O)N[C@]2(C)O[C@@]3(O)[C@@H]4CCCN4C(=O)[C@H](Cc4ccccc4)N3C2=O)C[C@@H]2c3cccc4[nH]cc(c34)C[C@H]21`, the Potency was 2.82 µM (active). On the same count and under the same terms, the figure for `COC(=O)C1=C(c2ccc(F)cc2OCc2ccccc2)C[C@@H]2CC[C@H]1N2C(=O)NCc1ccccc1Br` is 1.78 µM (active). Turning to `COC(=O)c1nc(-c2ccc3c(n2)C(=O)C(N)=C(OC)C3=O)c(N)c(-c2ccc(OC)c(OC)c2O)c1C`, the Potency was 0.562 µM (active). On to `CC(C)c1oc(=O)cc2c1[C@@H](O)[C@H]1OC(=O)[C@@]3(C)CC[C@@H](O)[C@@]2(C)C13` (some centres not stated), for which the Potency is 8.91 µM (active). Same read-out and setting: the figure for `COc1ccc(-c2cc(-c3ccccc3)[n+](C)c(-c3ccccc3)c2)cc1` is 3.16 µM (active); for `CC(C)CCOP(N)(=O)Oc1ccccc1` (configuration not stated) it is 4.47 µM (active).

Turning to `O=c1oc2ccccc2c(O)c1[C@H]1c2ccc(O)cc2Oc2c1c(=O)oc1ccccc21`, the “activity change, negative = inhibition” value is -10%.

`C[C@@H]1O[C@@H](O[C@H]2C[C@@H](O)[C@]3(CO)[C@@H]4C(CC[C@]3(O)C2)[C@@]2(O)CC[C@H](C3COC(=O)C3)[C@@]2(C)C[C@H]4O)[C@H](O)[C@H](O)[C@H]1O` (some centres not stated): the “activity change, negative = inhibition” value is -14.7%.

Take `O=C1NC(=O)N(c2ccccc2)C(=O)/C1=C/C=C/c1ccco1`: the “activity change, negative = inhibition” value was -14.3%. For `CCOc1cc2c(cc1OCC)-n1cccc1C(c1ccccc1F)NC2` (configuration not stated), the Potency was 10 µM (active).

In the case of `C=C1C(=O)O[C@@H]2C[C@@H](C)[C@@H]3C=CC(=O)[C@@]3(C)[C@@H](OC(=O)CC(=O)O[C@H]3[C@@H]4C(=C)C(=O)O[C@@H]4C[C@@H](C)[C@@H]4C=CC(=O)[C@]43C)[C@H]12`, the Potency is 0.398 µM (active). In the case of `CC[n+]1c(-c2ccccc2)c2cc(N)ccc2c2ccc(N)cc21`, the Potency was 1 µM (active). As to `Fc1ccc(C[n+]2c(-c3ccccc3)cc(-c3ccccc3)cc2-c2ccccc2)cc1`, the Potency is 2.82 µM (active).

On to `CCCNS(=O)(=O)c1ccc(OCC(=O)N2CCN(Cc3ccc4c(c3)OCO4)CC2)c(C)c1`, for which the Potency was 12.6 µM (active). `CCOP(=O)(OCC)C(O)c1ccc(OC)cc1OC` (configuration not stated): the “activity change, negative = inhibition” value is -11.5%.

Regarding `CC(=O)N1CC(=O)Nc2ccc(Cl)cc2C1c1ccccc1` (configuration not stated), the “activity change, negative = inhibition” value was -10.3%. For `CCC(C(=O)N1CCC2(CC1)OCCO2)n1c2ccccc2c2nc(=O)cc(C)n21` (configuration not stated), the Potency was 11.2 µM (active). As for `Oc1ccc(-[n+]2c(-c3ccccc3)cc(-c3ccccc3)cc2-c2ccccc2)cc1`, the Potency was 0.708 µM (active). The same measure, in the same setting: with `O=[N+]([O-])c1cccc2c([As](=O)(O)O)cccc12` the figure was 3.55 µM (active).

Turning to `CN(C)[C@@H]1C(=O)C(C(N)=O)=C(O)[C@@]2(O)C(=O)C3=C(O)c4c(O)cccc4[C@@](C)(O)C3[C@H](O)C12` (some centres not stated), the Potency was 5.01 µM (active).
